The values that follow come from the supplement of paper PMC11417369.

In all, about 25,000 sequences were measured (“ln(normalized median fluorescence intensity)”: median about 7.1, highest 2% from about 10 on). Only a selection was taken, and the highest values are over-represented in it overall.

This assay concerns PfSIP2 AP2 domain 1 (GST-tagged). In words: gcPBM binding intensity (ln(normalized median fluorescence intensity)); higher = stronger DNA binding. In outline: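 DNA-binding domains from P. falciparum, fused to GST and produced in E. coli, were put on an Agilent 4 × 180k double-stranded probe array for 1 h in 1× PBS holding 1% milk, 0.2 mg/ml BSA, 0.5% salmon testes DNA and 0.03% Triton X-100. Probes were primer-extended, 36 bp long and drawn from intergenic genomic regions, with negative controls included. After Alexa488 anti-GST antibody detection and a 488 nm scan, binding intensity was set as the highest Masliner-normalised natural-log median intensity across replicate spots of either probe orientation.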
For “ATATATAAAAAATGTGGTACATTCATTTATTATACA [XGTACX_site3495]”, the “gcPBM binding intensity (ln)” value amounted to 6.96.

In the case of “TGAAGGTCAGTTCACAGTACCCAGTAACTCTACGGA [XGTACX_site2554]”, the “gcPBM binding intensity (ln)” value came to 6.62.

“AAAAAAAAAATTTTCGTGCACATAAGAAAATTTAAA [GTGCAC_site9788]”: the “gcPBM binding intensity (ln)” value was 9.36.

For the sequence “TTAAATATTTTTAGAGTGCATGTAATAAAAATATAA [GTGCAC_site9414]”, the “gcPBM binding intensity (ln)” value came out at 10.2.

In the case of “GGACAAGAATAGTGCACATGCAATGTTATTTTTTAT [TGCATGCA_site450]”, the “gcPBM binding intensity (ln)” value was found to be 10.9.

TTTTGTTATTTTGAAGTGCACTTTCCACTTAATATA: the “gcPBM binding intensity (ln)” value is 11.

Regarding “TTTTTTGTTAAACCGGTGCATATAAATATATATATA [GTGCAC_site9989]”, the “gcPBM binding intensity (ln)” value amounted to 9.54.

Turning to “TTGACAGGAACGTTGGTGCACGTACTGTTTTTCTTT [GTGCAC_site9389]”, the “gcPBM binding intensity (ln)” value is 10.7.

On to “AATAAGTAACAAAATACACACATATAGGTAATTATA [CACACA_site6949]”, for which the “gcPBM binding intensity (ln)” value turned out to be 6.83.

Consider “ATTATATCATCTAAAACATGCACACATATGTACTCT [TGCATGCA_site949]”, for which the “gcPBM binding intensity (ln)” value is 7.12.

In the case of “TAATAATAATTAAATTGTACATATAATATAATATAA [XGTACX_site8554]”, the “gcPBM binding intensity (ln)” value was 7.15.

As to “TTTATGCACGCGTGCACACACATATGAAAAAAGGTA [CACACA_site3315]”, the “gcPBM binding intensity (ln)” value was 10.4.

Turning to “AGAAATGAAATATACACACATACATATATACATATA [CACACA_site4033]”, the “gcPBM binding intensity (ln)” value came out at 7.21.

On to “TTCTTTTTTTTTAAAACAAACAAACAAACAAACAAA [CACACA_negctrl_site832]”, for which the “gcPBM binding intensity (ln)” value came to 7.06.

As to “TAAGAATTGAAAAAATGTACACAATATAAAATTGAA [XGTACX_site698]”, the “gcPBM binding intensity (ln)” value was 6.88.

“TATGAACACCAACACACACACAAAAAAAAAAAAAAA [CACACA_site2013]”: the “gcPBM binding intensity (ln)” value was determined as 7.3.

“CACCCATAAATATACACACGCACAACACAAAATAAA [CACACA_site2903]”: the “gcPBM binding intensity (ln)” value was found to be 7.52.

“ATATACATATATATATGTACTGAAAAGAAAAGAATT [XGTACX_site150]”: the “gcPBM binding intensity (ln)” value worked out at 7.08.

For “TATATATATATATAATGTACTTATATTTTTTTGAGG [XGTACX_site2638]”, the “gcPBM binding intensity (ln)” value is 9.46.

On to “TTTTTTTTTTCTTAGGTGCAAAAAATAAGTATATAT [GTGCAC_site9394]”, for which the “gcPBM binding intensity (ln)” value was 10.1.

As for “ATATAATCAACTGCAAAGGTTTAAAAGGAAAAAATA [CACACA_negctrl_site989]”, the “gcPBM binding intensity (ln)” value turned out to be 6.79.

On to “AAATGAATTTAACAATGTACACATATATTATAAATA [XGTACX_site1449]”, for which the “gcPBM binding intensity (ln)” value worked out at 7.13.

“AAAATTTCAATAAATACACACATATATATATATATT [CACACA_site1685]”: the “gcPBM binding intensity (ln)” value worked out at 7.07.

As for “ATATGTACGCAAGGTGCACACTGGTGCATTAAAAAA [CACACA_site1801]”, the “gcPBM binding intensity (ln)” value was 12.3.

Turning to “ATAAATTCTATGTATACACACATATATAATATATAT [CACACA_site2689]”, the “gcPBM binding intensity (ln)” value amounted to 7.26.

For ATAATTAAGTTATGTGTGCACTGTTAAAAATAAATG, the “gcPBM binding intensity (ln)” value is 10.4.

For “AAATGAAAAATAAGGAAAAAAAAAAAAAAAAAAAAA [CACACA_negctrl_site1715]”, the “gcPBM binding intensity (ln)” value is 6.88.

Turning to “AATATAAATATAAATATAAATATATATATATATATA [TGCATGCA_negctrl_site603]”, the “gcPBM binding intensity (ln)” value is 9.38.

Regarding “TATGAGAAAAAAAGTACATGCACAAAATGTATATGT [TGCATGCA_site789]”, the “gcPBM binding intensity (ln)” value was found to be 7.3.

In the case of AAATAATTAGAAATAGTGCACATAATTAAGGGATAC, the “gcPBM binding intensity (ln)” value was 10.1.

Consider “ATATATATTATATAGTGTACCTATGTATAATAATAT [XGTACX_site1683]”, for which the “gcPBM binding intensity (ln)” value was determined as 7.16.

As for “AATAAATATCAATACACACACACAAAAGTGAATAAA [CACACA_site3763]”, the “gcPBM binding intensity (ln)” value came out at 6.99.

Turning to “AACATATATAAATACACACACATATATATATGAAAT [CACACA_site4312]”, the “gcPBM binding intensity (ln)” value was 7.05.

As to “TAATTATAATAATAACGTACATATATAAAATGGTGA [XGTACX_site8434]”, the “gcPBM binding intensity (ln)” value is 7.21.

On to “ATTAAAGAGAGACATCAACACACATACGTATGTATA [CACACA_site8393]”, for which the “gcPBM binding intensity (ln)” value was determined as 6.94.

AAATAAATAAATAGAGTGCATATATATATATATTTT: the “gcPBM binding intensity (ln)” value was 8.61.

As to AGGTTTTCTTAAATAGTGCATTATAACAAAAATAAA, the “gcPBM binding intensity (ln)” value stood at 9.66.

With “TATAAACCCACCTACACACACAACGTAAATGCATTG [CACACA_site2238]”, the “gcPBM binding intensity (ln)” value is 7.01.

Consider “AAAAATAAATATATATGTACACATATGTATACAATA [XGTACX_site4692]”, for which the “gcPBM binding intensity (ln)” value was determined as 7.03.

With TTTGGAATATTAATTGTGCACTTAAAAAGTTAATTA, the “gcPBM binding intensity (ln)” value is 10.

Regarding “CATTTTTCTATATGTGCATGTAAGATAAGAATAATT [TGCATGCA_site107]”, the “gcPBM binding intensity (ln)” value was found to be 8.22.

ATGTTTTAATGAGGTTTGCACTATATTTTAATGAAC: the “gcPBM binding intensity (ln)” value turned out to be 8.64.

“GGTATTTTCACATATAGTACACAAAAATAAAATAAA [XGTACX_site2139]”: the “gcPBM binding intensity (ln)” value stood at 7.79.

Take “ATATATATATATATTACACACTTTTTCTTTTTTTTT [CACACA_site2780]”: the “gcPBM binding intensity (ln)” value came out at 9.47.

Regarding “TAAATTATAACGTGCACACATATTTAAAATGAAATG [CACACA_site2820]”, the “gcPBM binding intensity (ln)” value was found to be 10.3.

As for “TATATGGAGAGATATGCACACTGTATGAATGCCCCC [CACACA_site8853]”, the “gcPBM binding intensity (ln)” value was 9.32.

Consider “AAAATCTAATATAATGCACACATAAAAAAAAAATCA [CACACA_site8871]”, for which the “gcPBM binding intensity (ln)” value was found to be 7.17.

As to “AAAAATTTAATTATTTGTACATAAAATACATTTCTG [XGTACX_site791]”, the “gcPBM binding intensity (ln)” value amounted to 6.81.

Take “GAAAAATTTTTATATGTGCACATGTTATATATAATT [GTGCAC_site9742]”: the “gcPBM binding intensity (ln)” value is 8.64.

On to ATGGTTATATTTGAAGTGCAAAAAAAAATATATGTA, for which the “gcPBM binding intensity (ln)” value was found to be 8.55.

As for “ACATATATATATATTACACACACACTAATAAAATAA [CACACA_site7920]”, the “gcPBM binding intensity (ln)” value worked out at 7.24.

“AAAAAAAAAACACACACATGCACATCATATTATATA [TGCATGCA_site133]”: the “gcPBM binding intensity (ln)” value worked out at 7.03.

Take “TATTATATTTTTATTTGTACGTAAAATTAAGTTATG [XGTACX_site2405]”: the “gcPBM binding intensity (ln)” value came to 7.14.

Take “AGAAAAAAACAACATGCACACGCACCCACAAAAAAA [CACACA_site7908]”: the “gcPBM binding intensity (ln)” value amounted to 10.2.

“TTCATTGTGTTAACGGTGCATATATTTTTTCACCGT [GTGCAC_site9464]”: the “gcPBM binding intensity (ln)” value was 10.3.

In the case of “CTATTGTTAAATATAATACACACGTTTTTAAAAATA [CACACA_site2183]”, the “gcPBM binding intensity (ln)” value amounted to 6.97.

Take “GTGTATTTTGTGCGCACACACATGCAAAAAGAAATA [CACACA_site6660]”: the “gcPBM binding intensity (ln)” value was determined as 9.54.

For the sequence “TATATATTAAAAATAGTGCAAAATAATATATATATA [GTGCAC_site9716]”, the “gcPBM binding intensity (ln)” value came out at 8.84.
